Shown are actives, neighbours in structure and some others; about 14% of the full set was active somewhere.
HSD17B inhib: inhibitors of human HSD17B10 dehydrogenase; AID 893; 7.6% of 75,000 active; Potency, µM (top dose mostly 57.1 µM), inactives show top-dose activity change, negative = inhibition, actives largely listed as inhibitors; recombinant HSD17B10, NADH fluorescence kinetic;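 note: the protocol describes HADH2 (HSD17B10) and not the HSD17B4 of the title; potency is the fitted concentration of half-maximal effect; % is set by controls: 0 for no effect and ±100 for the full control effect; nearly all actives have a fitted effect of over 70% in size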
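Activity followed as NADH fluorescence increase (ex 360, em 450 nm) every 30 seconds for 4 min, using final 90 uM beta-hydroxybutyryl CoA and 1 mM NAD+. Recombinant His-tagged enzyme, 20 nM, pH 9.0 Tris buffer, 15 min compound preincubation.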
A350 fluor: compounds fluorescent in Alexa 350 spectral region; 11% of 59,000 active; Compound autofluorescence, 340/450 nm, Alexa 350 dye-equivalents; active compounds read high; max dye-equivalent concentration, M; in the data active = max dye-equivalent concentration above about 10 nM; inconclusive = mostly about 1.1 nM to 9.6 nM
HADH2 inhib: HADH2 (human) dehydrogenase inhibition | Q99714 | recombinant HADH2, NADH fluorescence, beta-hydroxybutyryl-CoA | Potency, µM (titrated, usually from 57.1 µM), for inactives: top-dose activity change, negative = inhibition, actives largely listed as inhibitors | 3.4% of 73,000 active; note: potency is the fitted concentration of half-maximal effect; % is set by controls: 0 for no effect and ±100 for the full control effect; nearly all actives have a fitted effect of over 60% in size
Target sequence (Q99714 whole entry, looked up, one chain of several): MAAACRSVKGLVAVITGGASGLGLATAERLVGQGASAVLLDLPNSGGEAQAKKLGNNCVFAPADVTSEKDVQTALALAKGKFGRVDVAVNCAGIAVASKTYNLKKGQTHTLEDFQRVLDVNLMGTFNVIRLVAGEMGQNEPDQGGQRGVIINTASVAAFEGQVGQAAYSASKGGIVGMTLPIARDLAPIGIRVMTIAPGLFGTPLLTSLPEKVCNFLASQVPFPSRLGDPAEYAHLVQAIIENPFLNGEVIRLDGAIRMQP
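20 nM HADH2 + cpd, 15 min RT; add 1 mM NAD+/90 uM beta-hydroxybutyryl-CoA; kinetic fluorescence 360/450 nm, 4 min. Tris-HCl pH 9.0, 0.01% Tween-20.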
4-MU autofl: compounds fluorescent in 4-MU spectral region. compound autofluorescence, 340/450 nm, 4-MU equivalents; active compounds read high. max dye-equivalent concentration, M. 11% of 59,000 active. AID 589; in the data active = max dye-equivalent concentration above about 10 nM; inconclusive = mostly about 1.1 nM to 9.6 nM
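Intrinsic fluorescence at 340/450 nm (ex/em) was read after 15 min at room temperature in pH 8.0, 100 mM Tris. Each compound concentration expressed as 4-MU-equivalent concentration from a six-point 4-MU standard series on each plate.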
AID923: qHTS Assay for Allosteric/Competitive Inhibitors of Caspase-1: Spectroscopic Profiling in AFC Spectral Region | compound fluorescence, AFC spectral region (405/520 nm) | Potency, µM (titrated, usually from 57.5 µM), for inactives: at the highest dose fluorescence increase, hits mostly activators | 1.1% of 75,000 active | AID 923, 2007; note: potency is the fitted concentration of half-maximal effect; 0% is about no effect
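Compound autofluorescence profiled at 405 nm ex/520 nm em during kinetic caspase 1 run (50 nM enzyme, 5 uM Ac-WEHD-AFC, HEPES pH 7.5, 10 mM DTT). Titration up to 57 uM; baseline from regression intercept, normalized to AFC standard curve.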
CRE Fsk mod: CRE-bla signaling modulation under forskolin stimulation | CHO CRE-bla reporter (cAMP response element driving beta-lactamase), forskolin EC10, beta-lactamase ratio | 2.5% of 71,000 active | Potency, µM (series often up to 38.2 µM), for the others: at the highest dose activity change, negative = inhibition, usual class: activators; active = well fitted activation curve with a large enough effect in the signal ratio, with a control signal flat, not every such curve was filed as active; inconclusive = small, poorly fitted or top-dose-only effect, or effect the other way, or a change in a side signal; the % refers to the signal ratio; note: potency is the fitted concentration of half-maximal effect; % of control where 0% means no effect
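Modulation of forskolin signalling: compounds in titration series added with EC10 NKH 477 to CHO cells carrying a CRE-driven beta-lactamase reporter, 3 h, 37C. CCF4 FRET ratio (460/530 nm, ex 405 nm) gives %activity and AC50.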
CHO tox 24h: reduces CRE-bla CHO cell viability after 24 hours | CRE-bla CHO viability, ATP luminescence, 24 h | activity, negative = viability loss, % at 46.1 µM | shares compounds with CRE Fsk mod | 120 tested, under 10 active
CHO tox 40h: reduces CRE-bla CHO cell viability after 40 hours | shares compounds with CRE Fsk mod | CRE-bla CHO viability, ATP luminescence, 40 h | Potency, µM, for inactives: max response, most hits filed as inhibitors | 120 tested, under 10 active | AID 906
CREB luc CRC: boosts CRE luciferase signal in HEK293 cells. shares compounds with CRE Fsk mod. HEK293 CRE-luc2P, NKH477 EC10 potentiation, luminescence, 4 h. Potency, µM (top dose mostly 38.3 µM), for inactives: at the highest dose activity, positive = activation, hits mostly activators. 80% of 120 active. AID 907
* = called active by the depositor; i = inactive; ? = inconclusive; . = no result given; [ ] = another dose, or the depositor's remark. Unless noted, calls come from the whole dose curve; as a rule, active = well fitted curve in the direction sought with a large enough effect; inconclusive = small, poorly fitted or top-dose-only effect, or another doubt; inactive = no such curve, though single readings can be large; an effect the other way counts as inactive or inconclusive.

SMILES	HSD17B inhib	A350 fluor	HADH2 inhib	4-MU autofl	AID923	CRE Fsk mod	CHO tox 24h	CHO tox 40h	CREB luc CRC
CN1CCc2cc(O)c(O)cc2[C@H](c2ccccc2)C1	?	i	?	i	-1%	-1%	.	.	.
CCOc1ccc(C2=Nn3c(nnc3-c3ccccc3)SC2)cc1Cl	5%	i	-10%	i	0%	0.079µM*	-5	-8%	1.6µM*
O=C(Nc1ccccc1O)c1cc(S(=O)(=O)N2CCOCC2)ccc1Cl	2%	i	-7%	i	3%	1%	5	-9%	16µM*
Cc1ccc(N)cc1O	-6%	.	-23%	.	17%	-18%	.	.	.
Cn1c(/C(C#N)=C/Nc2ccccn2)nc2ccccc21	.	1.5e-08M*	.	?	.	.	6	-12%	13µM*
N=C(C[C@@H](O)COc1ccccc1-c1ccccc1)N1CCCCC1	14%	.	8%	.	0%	-25%	.	.	.
CCc1nc2nc(C)cc(Nc3cccc(C(F)(F)F)c3)n2n1	-13%	i	-2%	i	0%	4µM*	-17	-28%	13µM*
COc1ccc(C2=Nn3c(nnc3-c3ccccc3OC)SC2)cc1OC	0%	i	-9%	i	-1%	1.3µM*	?	-27%	0.04µM*
CCOc1ccc(NS(=O)(=O)c2ccc(C)c(C(=O)O)c2)cc1	5%	.	5%	.	0%	.	.	.	.
CCOC(=O)C1=C(N)OC2=C(C(=O)CC(C)(C)C2)C1c1cccnc1 (centres undefined)	4%	i	5%	i	1%	-4%	.	.	.
COC(=O)[C@@H]1C[C@@H]2CC[C@@H](O)C[C@@H]2N1Cc1ccc(N2CCOCC2)cc1	-19%	.	.	.	0%	.	.	.	.
O=S(=O)(c1ccc2c(c1)OCCO2)N1CCC(O)(c2ccc(Cl)cc2)CC1	22%	i	3%	i	2%	1%	-2	-6%	?
